# In PubChem BioAssay (Tox21):
# A number with no mark means an inactive call. Calls of active or inactive are those of the source. Calls follow the shape of the dose curve; as a rule, active = well fitted curve in the direction sought with a large enough effect in the repeat runs; inconclusive = weak or mixed curves; inactive = flat fitted curve, though single readings scatter.
# Experiment: qHTS assay to test for compound auto fluorescence at 460 nm (blue) in HEK293 cell free culture (AID 720681)
# Details: cell-free medium, autofluorescence 405/460 nm (blue); series mostly up to 91.3 µM; fluorescence, % of fluorescent control: at the top concentration
# From the text: U.S. Tox21 Program National Center for Advancing Translational Sciences [NCATS] NIH Chemical Genomics Center [NCGC] U.S. Environmental Protection Agency [EPA] National Institutes of Environmental Health Sciences [NIEHS] National Toxicology Program [NTP] U.S. Food and Drug Administration [FDA] Tox21 Assay Overview: Compound auto fluorescence often interferes with screening of the compound library against various biological targets and signaling pathways. Some of these compounds may have fluorophoric properties. Such properties may interfere with the assay outputs resulting in false positives and/or negatives. To decrease such complications and ensure the compound activities are relevant in terms of biological response, the Tox21 10K compound library was screened for auto fluorescence. From the fluorophores used as reporter signals in our screening assays, the auto fluorescence equivalencies of compounds against three fluorophores have been evaluated: Triamterene, Fluorescein and Rose Bengal sodium for blue, green and red fluorescence, respectively. The fluorescence intensities were measured using Excitation/Emission wavelengths at 405/460nm, 485/535nm and 540/590nm for blue, green and red labels, respectively. This assay includes the blue fluorescence data.
# Tox21 Assay Protocol Summary: 5 uL of culture medium (DMEM containing 10% FBS) per well was dispensed into black wall/clear bottom 1536-well plates using a Multidrop Combi Dispenser (ThermoFisher Scientific, Waltham, MA). After 23 nL compound or DMSO vehicle was transferred into assay plate by a pintool work station (Kalypsys, San Diego, CA), fluorescence intensities in the assay plates were measured by an Envision (PerkinElmer, Shelton, CT) plate reader using three labels for measuring blue, green and red fluorescence at […] 460, 535 and 590nm respectively.
# % is scaled to controls: 0 for no effect and ±100 for the full control effect; potency is read from the fitted curve at half-maximal effect.
SMILES,"fluorescence, % of fluorescent control",Potency
CCCCCc1ccc(N)cc1,0.02%,–
O=[N+]([O-])c1cccc(Cl)c1Cl,0.133%,–
Nc1nc(N)c2nc(CNc3ccc(C(=O)N[C@@H](CCC(=O)O)C(=O)O)cc3)cnc2n1,–,39.8 µM (active)
CCCCOC(=O)/C=C\C(=O)OCCCC,0.0143% [at 95.7 µM],–
CN1CCC(=C2c3ccccc3C=Cc3ccccc32)CC1,-0.0057% [at 46 µM],–
CC(=O)CC(=O)c1ccccc1,-0.0724%,–
CC[C@H](C)[C@@H](C(=O)O)n1sc2ccccc2c1=O,0.373%,–
CC(O)C1CCCCC1 (stereo not given),0.0948%,–
CCCC(C)C,0.109%,–
CC(=O)NCCCS(=O)(=O)O,–,inactive
Cc1cccc(Oc2ccccc2)c1,-0.295%,–
O=C(O)C1CCC(C(=O)O)CC1 (stereo not given),-0.364%,–
CCCCOc1cc(C(=O)OCCN(CC)CC)ccc1N,-0.116% [at 18.6 µM],–
Cc1ccc(C)o1,0.0338%,–
Cc1ccc(C(N)=O)cc1N,0.0568%,–
CN(c1nccc(=O)[nH]1)C1CCN(c2nc3ccccc3n2Cc2ccc(F)cc2)CC1,0.011% [at 46 µM],–
C=CC[N+]1([C@H]2C[C@H]3[C@@H]4CC[C@H]5C[C@H](OC(C)=O)[C@@H](N6CCCCC6)C[C@]5(C)[C@H]4CC[C@]3(C)[C@H]2OC(=O)CC)CCCCC1,0.0008% [at 46 µM],–
CC(C)c1ccccc1C(C)C,0.252%,–
O=C(O)Cc1cc(I)c(Oc2ccc(O)c(I)c2)c(I)c1,–,inactive
NC(N)=NN=C(/C=C/c1ccc([N+](=O)[O-])o1)/C=C/c1ccc([N+](=O)[O-])o1,-0.269% [at 46 µM],–

SMILES,"fluorescence, % of fluorescent control",Potency
CN(C)CCCNCCCN,0.0872%,–
COc1ccc2[nH]c(S(=O)Cc3ncc(C)c(OC)c3C)nc2n1 (stereo not given),0.044% [at 46 µM],–
CC(=O)c1c(C)c([N+](=O)[O-])c(C(C)(C)C)c([N+](=O)[O-])c1C,-0.0903%,–
CC[C@@H]1C[C@H](N(Cc2cc(C(F)(F)F)cc(C(F)(F)F)c2)C(C)=O)c2cc(C(F)(F)F)ccc2N1C(=O)OC(C)C,0.229%,–
CC(=O)/C(C)=C/C1C(C)=CCCC1(C)C (stereo not given),0.0083%,–
CC(=O)/C=C/C1C(C)=CCCC1(C)C (stereo not given),-0.11%,–
CC(=O)O[C@H]1C[C@@H]2CC[C@@H]3[C@H](CC[C@@]4(C)[C@H]3C[C@H]([N+]3(C)CCCCC3)[C@@H]4OC(C)=O)[C@@]2(C)C[C@@H]1N1CCCCC1,-0.101% [at 46 µM],–
Cc1c(Cn2ccnc2)c2ccccc2n1CCC(=O)O,-0.14% [at 46 µM],–
N=C(N=C(N)N)N1CCOCC1,0.0143% [at 18.6 µM],–
O=C(O)Cc1sc(-c2ccccc2)nc1-c1ccc(Cl)cc1,–,inactive
CC(C)(C)c1cc(CCC(=O)OCC(COC(=O)CCc2cc(C(C)(C)C)c(O)c(C(C)(C)C)c2)(COC(=O)CCc2cc(C(C)(C)C)c(O)c(C(C)(C)C)c2)COC(=O)CCc2cc(C(C)(C)C)c(O)c(C(C)(C)C)c2)cc(C(C)(C)C)c1O,-0.107% [at 46 µM],–
COc1ccc([C@@H]2Sc3ccccc3N(CCN(C)C)C(=O)[C@@H]2OC(C)=O)cc1,-0.042% [at 46 µM],–
O=C(O)/C=C/c1cnc[nH]1,0.0318%,–
COC(Cc1ccccc1)OC,-0.228%,–
CC[C@]12CCCN3CCc4c(n(c5ccccc45)C(=O)C1)[C@@H]32,-0.0431% [at 18.6 µM],–
CN(C)C/C=C(/c1ccc(Br)cc1)c1cccnc1,-0.0521% [at 46 µM],–
CC(C(=O)O)c1ccc(-c2ccccc2)c(F)c1 (stereo not given),–,inactive
CC(=O)OCCc1ccccc1,-0.175%,–
CCCCOC(=O)c1ccccc1C(=O)OCC(CC)CCCC (stereo not given),0.0016%,–
CCCCCCCCCCCCCCCC(=O)OC/C=C(C)/C=C/C=C(C)/C=C/C1=C(C)CCCC1(C)C,–,inactive
